# Data from ChEMBL document CHEMBL3988442, “University of Dundee, Small-Polar-MMV Screening Library” (2021).
# About 950 (1.4%) of roughly 69,000 compounds showed an effect of 50% or more. The entries come from a sample that favours strong results as a whole.
# Test system: Mycobacterium tuberculosis
# Assay: Cornell M. t heat shock assay; also: in the data most compounds retested in dose-response had high values
# Assay type: functional, organism-based
# Set-up: dose or concentration left out as unconfirmed
row,Compound,Percent Effect
1,CCOCC1CN(C(=O)N(C)C)Cc2nnn(CC3CC3)c21 (stereo unspecified),1.23%
2,Cc1cnc(CN(C)C2CCN(Cc3nc4ccccc4n3C)C2)o1 (stereo unspecified),96.91%
3,COc1ccc(Cl)cc1CS(=O)(=O)Cc1noc(C)n1,-24.6%
4,Cc1ccoc1C(=O)N1CC[C@@H]2CN(C3CCOCC3)CCO[C@@H]2C1.O=C(O)C(F)(F)F,6.269%
5,COc1ccc(CNC(c2cccc(F)c2)c2cnn(C)c2)cc1 (stereo unspecified),-3.342%
6,COCCn1ccc2cc(C(=O)N3CCN(S(C)(=O)=O)CC3)ccc21,72.24%
7,Cc1c[nH]c(CN2CCC3(CCCN(Cc4ccc(F)c(F)c4)C3)C2)n1 (stereo unspecified),58.72%
8,CC(N(C)Cc1nc2c(cnn2C)c(=O)[nH]1)C(C)(C)C (stereo unspecified),4.654%
9,CCC[C@]12CN3C[C@](C)(CN(C1)C3c1[nH]c(=O)[nH]c(=O)c1C)C2=O (stereo partly specified),-3.215%
10,CC(C)NC(=O)Nc1ccc2c(c1)ncn2CC(=O)NCCN(C)C,-0.1313%
11,O=C1CCC(=O)N1CCn1nnc(-c2cccc(Cl)c2)n1,-24.84%
12,Cc1cccc(C(=O)N2C[C@@H](C)[C@@]3(CCN(c4ccsc4)C3=O)C2)n1.O=C(O)C(F)(F)F,5.09%
13,Cl.Cn1ccnc1C1(O)CCN(C(=O)CCc2ccccc2)CC1,1.719%
14,Cc1nc(C)n(CC2CCCN(c3ncnc4ccccc34)C2)n1 (stereo unspecified),-1.971%
15,COCC(=O)N1CCCC(C)(c2nncn2C)C1 (stereo unspecified),11.29%
16,CCS(=O)(=O)N1CCN(CCOC)c2ncccc2C1,7.581%
17,CCCn1cc(NC(=O)c2cccc(CN3CC=CC3)c2)nn1,-7.923%
18,CC(Cn1cccn1)NCc1csc(-c2ccccc2)n1 (stereo unspecified),29.32%
19,CN(Cc1cccnc1)C1CC2(CCN(Cc3cccnc3)CC2)C1.O=C(O)C(F)(F)F.O=C(O)C(F)(F)F.O=C(O)C(F)(F)F,-1.954%

row,Compound,Percent Effect
1,Cc1cnn(CCNCc2ccc(OCc3csc(C)n3)cc2)c1,5.493%
2,O=C(O)c1ccc2c(CN3CCOCC3)c[nH]c2c1,-11.23%
3,CN(CCC(O)c1ccccc1)Cc1ccccc1C#N (stereo unspecified),79.67%
4,N#Cc1cccc(CN2C[C@@H]3CN(c4ncccn4)C[C@@H]3C2)c1.O=C(O)C(F)(F)F,29.7%
5,COc1cc(N2CCC3(CCN(Cc4nccs4)CC3)C2)ncn1.O=C(O)C(F)(F)F,24.13%
6,CCC(C)Oc1ccc(CNCCc2c[nH]cn2)cc1Cl (stereo unspecified),101.9%
7,O=c1cc(C2CCNCC2)nc(CCc2ccccn2)[nH]1,6.043%
8,O=C(CCNc1ncccn1)NCc1csc(Br)c1,2.477%
9,O=C(CCc1ccccc1)NCC1CCN(Cc2ccsc2)CC1,-20.67%
10,Cc1ccc(C(=O)N2CCc3ccc(=O)n(CCN(C)C)c3CC2)o1.O=C(O)C(F)(F)F,-16.57%
11,Cc1cccc(CN2C[C@@H]3COC[C@]3(COCC(=O)N(C)C)C2)n1.O=C(O)C(F)(F)F.O=C(O)C(F)(F)F,-9.127%
12,Cl.Fc1ccc(Cc2cnc(C3CCCN3)cn2)cc1 (stereo unspecified),-27.64%
13,CCCn1cc(-c2cc(-c3cnc(OC)nc3)c(C#N)c(N)n2)c(C)n1,100.5%
14,CN(Cc1ccsc1)c1nc(-c2ccccn2)nc2c1CCNCC2,90.45%
15,Cc1noc(C)c1CCC(=O)N1CCN(CCn2cccn2)CC1,-5.618%
16,CCCC(O)CN1CCC(=O)N(CC)Cc2cc3c(cc21)OCO3 (stereo unspecified),53.46%
17,Cc1cccc(C2(O)CCN(Cc3ccccc3N3CCCC3)CC2)c1,106%
18,Cn1ncc2ccc(C3CCCN(Cc4cccs4)C3)nc21 (stereo unspecified),13.99%
19,Cc1noc(C)c1C(=O)NCc1ccnc(OCC(F)(F)F)c1,0.8028%

row,Compound,Percent Effect
1,COCCN1C[C@@H]2CN(Cc3ccc(C)s3)CCC[C@]2(C(=O)O)C1.O=C(O)C(F)(F)F.O=C(O)C(F)(F)F,-29.4%
2,CCOc1cc(CN[C@@H]2COC[C@H]2Cc2cc(C)no2)ccc1O.O=C(O)CC(O)(CC(=O)O)C(=O)O,-17.97%
3,Cc1ccc2c(c1)C(NCc1nccn1Cc1ccccc1)CCCO2 (stereo unspecified),102%
4,CCc1cc(N2CCC(n3cc(C(=O)NC4CC4)nn3)CC2)ncn1,51.27%
5,Cc1noc([C@H]2C[C@@H]3CCN(c4nnc(C)s4)C[C@H]3O2)n1.O=C(O)C(F)(F)F,1.861%
6,Cc1cc(C)n(-c2ccc(NCCNS(=O)(=O)c3ccccc3)nn2)n1,7.275%
7,Cn1cc(C2CCCN2CCCn2c(=O)oc3ccccc32)cn1 (stereo unspecified),-2.71%
8,Cc1c(NC(=O)c2ccc(Br)cc2)c(C(=O)N(C)C)nn1C,5.328%
9,COc1cccc(Cn2c(C3CCNCC3)cc3cccnc32)c1.Cl,0.437%
10,COc1ccccc1C(=O)N1CCNCC1C(N)=O.Cl (stereo unspecified),5.705%
11,O=C(O)C(F)(F)F.O=C(O)C(F)(F)F.c1cc(-c2ccc3nc(C4CCN(CC5CC5)CC4)nn3c2)ccn1,-27.27%
12,CN(CCCc1cc(-c2ccc(F)cc2)n(C)n1)CC(=O)NC(N)=O,24.77%
13,Cc1cc(Nc2ccccn2)nc(C2CCCN(CCO)C2)n1.O=CO (stereo unspecified),-14.49%
14,Cc1cnccc1CN1CC[C@@](C)(O)[C@H](Oc2cccc(F)c2)C1,-11.46%
15,O=C(O)C(F)(F)F.O=C(O)C(F)(F)F.O=C1COC2(CCN(Cc3cccnc3)CC2)CN1,-2.798%
16,O=C(CN1CCOC(Cn2cccn2)C1)NCc1cccs1 (stereo unspecified),-0.5047%
17,CC(C)(C)c1cc(NC(=O)CN2CCCCC2Cn2cncn2)on1 (stereo unspecified),-1.6%
18,COCCN1CCC(c2nc3ccc(-c4ccccc4)cn3n2)CC1.O=C(O)C(F)(F)F,-23.12%
